Experimental data taken from PubChem BioAssay (EPA / NIEHS).
Values joined by “and” are separate entries in the source; they are usually repeats but may differ in a detail not shown here. Equal entries are not always repeated. Records with an inconclusive call do not appear. Active and inactive are the calls of the source. Rule for the calls, unless noted: active = hit-call score of the fitted dose curve at least 0.9, where 1 is the maximum; inconclusive = response in the unintended direction; inactive = score below 0.9.

What was measured:
[1] = target: human Serotonin Transporter (SERT), SLC6A4 (gene 6532) (UniProt P31645); experiment: NVS_TR_hSERT: NovaScreen (NVS) Transporter Assay for human Serotonin Transporter (SERT) (AID 2283372)
Procedure, shortened: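 Radioligand binding to native SERT in human platelet membranes, read by filter-based scintillation counting 1 h after dosing. Primary screen in duplicate at 25 uM; actives followed up in concentration series; loss of signal versus DMSO baseline.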

[2] = target: rat Serotonin Transporter (SERT), Slc6a4 (gene 25553) (UniProt P31652); experiment: NVS_TR_rSERT: NovaScreen (NVS) Transporter Assay for rat Serotonin Transporter (SERT) (AID 2283375)
Procedure, shortened: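 Using rat forebrain membrane SERT, test chemicals compete with a radioligand for 1 hour, and bound counts are taken by filter-based scintillation. Screening starts at 25 uM in duplicate, followed by concentration series for actives.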

[3] = target: Estrogen receptor beta (Homo sapiens) (UniProt Q92731); experiment: OT_ER_ERbERb_1440: Odyssey Thera (OT) 24-hour HEK293T Protein-Complementation Assay for Estrogen Receptor-beta/-beta Homodimer (AID 2283380);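 note: scored as signal increase over DMSO baseline for both agonists and antagonists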
Procedure, shortened: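 HEK293T cells stably expressing ER beta LBD (aa 310-547) homodimer fragment-complementation reporter, dosed 24 h. Cells formaldehyde-fixed, Draq5-stained; gain in nuclear (agonist) or nuclear plus cytoplasmic (antagonist) fluorescence versus DMSO read by laser scanning cytometry.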

[4] = target: Estrogen receptor (Homo sapiens) (UniProt P03372); experiment: OT_ERa_GFPERaERE_0480: Odyssey Thera (OT) 8-hour HeLa Transcription Induction Assay for Estrogen Receptor (AID 2283381; active = hit-call score of the fitted dose curve at least 0.9, where 1 is the maximum; inactive = score below 0.9)
Procedure, shortened: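 HeLa cells dosed with compound and imaged by fluorescence microscopy at 8 h; GFP induction from an ERE reporter quantified by high-content image analysis and fitted as gain of signal against DMSO baseline.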

[5] = target: human Dopamine Transporter (DAT), SLC6A3 (gene 6531) (UniProt Q01959); experiment: NVS_TR_hDAT: NovaScreen (NVS) Transporter Assay for human Dopamine Transporter (DAT) (AID 2283374);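 note: activity means loss of bound radioligand signal relative to DMSO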
Procedure, shortened: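 Cell-free radioligand displacement binding at human DAT, 1 h after dosing, with filtration and scintillation counting. Primary screen in duplicate at 25 uM, actives then in concentration series. Loss of bound signal versus DMSO scored.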

[6] = tested on: rat Norepinephrine Transporter (NET), gene 83511; experiment: NVS_TR_rNET: NovaScreen (NVS) Transporter Assay for rat Norepinephrine Transporter (NET) (AID 2283373)
Procedure, shortened: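 Rat forebrain membranes; radioligand binding measured by filter-based scintillation counting 1 hour after dosing. Loss of specific binding versus DMSO baseline scored; primary screen in duplicate at 25 uM, actives followed up in concentration series.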

[7] = target: human Norepinephrine Transporter (NET), SLC6A2 (gene 6530) (UniProt P23975); experiment: NVS_TR_hNET: NovaScreen (NVS) Transporter Assay for human Norepinephrine Transporter (NET) (AID 2283377);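 note: displacement of radioligand from human NET seen as loss of scintillation signal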
Procedure, shortened: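 Cell-free radioligand binding using CHO-derived membrane protein expressing human NET, read by filter scintillation counting 1 h after dosing; loss of signal vs DMSO. Initial duplicate screen at 25 uM, actives retested in concentration series.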

[8] = target: Agonist Androgen Response Element (ARE), AR (gene 367) (UniProt P10275); experiment: OT_AR_ARELUC_AG_1440: Odyssey Thera (OT) 24-hour CHO-K1 Luciferase Assay for Agonist Androgen Response Element (ARE) (AID 2283379)
Procedure, shortened: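 CHO-K1 cells carrying an ARE-driven luciferase reporter were exposed to compounds for 24 h. Luminescence was then read after adding a D-luciferin/ATP mix, and activity was scored as a gain in signal over DMSO vehicle.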

[9] = target: mouse Estrogen Receptor alpha (Era), Esr1 (gene 13982) (UniProt P19785); experiment: NVS_NR_mERa: NovaScreen (NVS) Nuclear Receptor Binding Assay for mouse Estrogen Receptor alpha (Era) (AID 2283378);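 note: hit means loss of bound radioligand signal relative to DMSO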
Procedure, shortened: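 Measurements come from scintillation counting after filtration, taken 18 hours after chemicals were added to a cell-free mouse Era preparation with radioligand. Screening was duplicate at 25 uM, with concurrent positive and negative controls and confirmatory concentration series for actives.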

Sequence of Estrogen receptor beta (Homo sapiens) (Q92731 whole entry, looked up, the tested form may be a part): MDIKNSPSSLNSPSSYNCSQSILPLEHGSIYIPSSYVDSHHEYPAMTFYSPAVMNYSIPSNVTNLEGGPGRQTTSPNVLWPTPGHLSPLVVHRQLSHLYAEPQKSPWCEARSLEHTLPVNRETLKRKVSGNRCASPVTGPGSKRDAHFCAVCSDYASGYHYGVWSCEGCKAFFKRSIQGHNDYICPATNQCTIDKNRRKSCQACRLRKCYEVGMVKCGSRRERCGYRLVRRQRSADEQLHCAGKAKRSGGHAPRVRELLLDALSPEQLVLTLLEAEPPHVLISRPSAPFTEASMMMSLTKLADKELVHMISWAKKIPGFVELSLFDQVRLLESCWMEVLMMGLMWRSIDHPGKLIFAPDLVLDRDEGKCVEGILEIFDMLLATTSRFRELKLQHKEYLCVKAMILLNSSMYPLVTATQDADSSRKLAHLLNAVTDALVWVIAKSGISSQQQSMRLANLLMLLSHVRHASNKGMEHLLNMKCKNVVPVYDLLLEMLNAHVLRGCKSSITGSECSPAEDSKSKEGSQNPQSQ
Sequence of human Dopamine Transporter (DAT), SLC6A3 (gene 6531) (Q01959 whole entry, looked up): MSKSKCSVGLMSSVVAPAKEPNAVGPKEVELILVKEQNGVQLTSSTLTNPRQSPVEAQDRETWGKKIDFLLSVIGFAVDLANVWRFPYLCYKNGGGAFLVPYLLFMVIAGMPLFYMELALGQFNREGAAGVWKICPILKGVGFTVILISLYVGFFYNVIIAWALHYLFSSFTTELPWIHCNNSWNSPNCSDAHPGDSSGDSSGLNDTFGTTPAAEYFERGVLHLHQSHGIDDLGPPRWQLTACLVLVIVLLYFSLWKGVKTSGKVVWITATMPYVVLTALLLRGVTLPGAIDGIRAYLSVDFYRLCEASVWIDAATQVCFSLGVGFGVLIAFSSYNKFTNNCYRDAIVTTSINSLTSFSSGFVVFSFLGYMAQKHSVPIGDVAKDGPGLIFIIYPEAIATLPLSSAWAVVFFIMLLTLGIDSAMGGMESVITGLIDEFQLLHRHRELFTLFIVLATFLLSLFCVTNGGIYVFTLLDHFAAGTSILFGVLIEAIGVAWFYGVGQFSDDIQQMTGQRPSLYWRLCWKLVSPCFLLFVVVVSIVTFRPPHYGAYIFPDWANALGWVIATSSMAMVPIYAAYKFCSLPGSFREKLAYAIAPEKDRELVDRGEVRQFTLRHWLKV
Sequence of human Norepinephrine Transporter (NET), SLC6A2 (gene 6530) (P23975 whole entry, looked up): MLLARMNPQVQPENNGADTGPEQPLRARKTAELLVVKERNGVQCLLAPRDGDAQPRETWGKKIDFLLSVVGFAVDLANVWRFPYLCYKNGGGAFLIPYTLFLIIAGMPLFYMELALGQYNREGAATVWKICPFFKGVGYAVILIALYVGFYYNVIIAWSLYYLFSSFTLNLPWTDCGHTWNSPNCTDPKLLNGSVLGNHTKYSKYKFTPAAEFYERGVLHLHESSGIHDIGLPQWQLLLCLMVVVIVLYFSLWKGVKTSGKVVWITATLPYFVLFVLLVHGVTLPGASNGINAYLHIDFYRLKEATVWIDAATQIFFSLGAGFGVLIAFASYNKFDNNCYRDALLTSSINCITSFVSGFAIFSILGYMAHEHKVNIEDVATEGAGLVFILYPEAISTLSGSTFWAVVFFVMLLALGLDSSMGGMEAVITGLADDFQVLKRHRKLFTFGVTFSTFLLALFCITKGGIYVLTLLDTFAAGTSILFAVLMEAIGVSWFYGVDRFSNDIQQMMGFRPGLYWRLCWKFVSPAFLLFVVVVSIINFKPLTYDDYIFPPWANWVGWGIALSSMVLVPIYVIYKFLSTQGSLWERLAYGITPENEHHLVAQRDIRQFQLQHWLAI
Sequence of Estrogen receptor (Homo sapiens) (P03372 whole entry, looked up): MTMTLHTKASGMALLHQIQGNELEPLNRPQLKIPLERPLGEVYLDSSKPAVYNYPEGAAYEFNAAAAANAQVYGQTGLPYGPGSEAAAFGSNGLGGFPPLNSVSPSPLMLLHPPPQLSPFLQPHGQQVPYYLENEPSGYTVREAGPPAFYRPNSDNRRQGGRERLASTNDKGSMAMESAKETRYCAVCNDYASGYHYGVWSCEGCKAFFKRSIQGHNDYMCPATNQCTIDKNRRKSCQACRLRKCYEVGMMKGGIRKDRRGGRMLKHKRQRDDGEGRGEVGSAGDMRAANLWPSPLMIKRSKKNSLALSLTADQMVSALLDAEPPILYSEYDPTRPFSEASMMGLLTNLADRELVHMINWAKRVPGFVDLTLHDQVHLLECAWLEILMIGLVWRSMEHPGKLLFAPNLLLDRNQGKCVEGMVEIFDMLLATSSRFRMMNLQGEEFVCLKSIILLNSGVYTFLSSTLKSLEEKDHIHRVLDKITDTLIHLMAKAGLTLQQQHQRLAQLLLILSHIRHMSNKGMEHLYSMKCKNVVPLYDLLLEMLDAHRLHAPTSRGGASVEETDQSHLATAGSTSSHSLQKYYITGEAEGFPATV
Sequence of Agonist Androgen Response Element (ARE), AR (gene 367) (P10275 whole entry, looked up): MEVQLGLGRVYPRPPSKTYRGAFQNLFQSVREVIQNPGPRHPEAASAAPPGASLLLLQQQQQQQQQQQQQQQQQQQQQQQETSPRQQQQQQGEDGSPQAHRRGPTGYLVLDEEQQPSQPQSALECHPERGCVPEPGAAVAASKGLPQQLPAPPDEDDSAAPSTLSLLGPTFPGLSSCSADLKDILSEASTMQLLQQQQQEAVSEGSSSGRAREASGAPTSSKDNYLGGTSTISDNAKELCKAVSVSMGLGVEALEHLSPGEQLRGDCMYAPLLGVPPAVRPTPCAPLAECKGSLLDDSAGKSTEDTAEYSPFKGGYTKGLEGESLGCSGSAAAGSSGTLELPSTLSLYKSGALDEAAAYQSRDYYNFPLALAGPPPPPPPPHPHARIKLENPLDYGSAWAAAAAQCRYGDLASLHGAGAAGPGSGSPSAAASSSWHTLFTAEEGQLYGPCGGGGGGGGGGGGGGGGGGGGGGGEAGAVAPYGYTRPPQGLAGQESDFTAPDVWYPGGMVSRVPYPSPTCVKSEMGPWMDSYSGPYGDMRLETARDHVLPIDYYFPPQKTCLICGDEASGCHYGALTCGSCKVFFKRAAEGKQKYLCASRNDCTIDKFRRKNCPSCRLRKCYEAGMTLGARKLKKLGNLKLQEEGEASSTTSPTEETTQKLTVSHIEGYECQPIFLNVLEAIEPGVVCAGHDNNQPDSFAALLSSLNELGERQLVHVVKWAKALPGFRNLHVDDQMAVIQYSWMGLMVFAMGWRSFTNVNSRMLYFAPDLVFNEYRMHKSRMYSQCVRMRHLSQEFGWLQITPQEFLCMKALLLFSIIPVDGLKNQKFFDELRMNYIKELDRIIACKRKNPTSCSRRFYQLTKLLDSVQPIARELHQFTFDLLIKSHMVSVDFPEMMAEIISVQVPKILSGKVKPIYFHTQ
Sequence of rat Serotonin Transporter (SERT), Slc6a4 (gene 25553) (P31652 whole entry, looked up): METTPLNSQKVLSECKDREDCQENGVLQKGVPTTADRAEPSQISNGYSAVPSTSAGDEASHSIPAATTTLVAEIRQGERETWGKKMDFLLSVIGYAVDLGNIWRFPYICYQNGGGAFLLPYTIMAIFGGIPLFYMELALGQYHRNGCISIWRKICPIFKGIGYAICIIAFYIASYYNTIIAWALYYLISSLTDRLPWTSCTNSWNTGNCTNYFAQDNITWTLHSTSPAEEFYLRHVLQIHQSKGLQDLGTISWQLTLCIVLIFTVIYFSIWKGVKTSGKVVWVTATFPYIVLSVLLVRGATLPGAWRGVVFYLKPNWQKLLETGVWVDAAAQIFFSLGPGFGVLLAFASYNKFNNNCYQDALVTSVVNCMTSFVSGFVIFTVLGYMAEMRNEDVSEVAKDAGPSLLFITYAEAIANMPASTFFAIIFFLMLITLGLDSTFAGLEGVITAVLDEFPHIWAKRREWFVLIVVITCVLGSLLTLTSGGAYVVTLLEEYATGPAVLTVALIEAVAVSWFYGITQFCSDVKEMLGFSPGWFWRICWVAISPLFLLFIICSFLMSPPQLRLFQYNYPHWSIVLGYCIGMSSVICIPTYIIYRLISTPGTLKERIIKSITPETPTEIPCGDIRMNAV
Sequence of human Serotonin Transporter (SERT), SLC6A4 (gene 6532) (P31645 whole entry, looked up): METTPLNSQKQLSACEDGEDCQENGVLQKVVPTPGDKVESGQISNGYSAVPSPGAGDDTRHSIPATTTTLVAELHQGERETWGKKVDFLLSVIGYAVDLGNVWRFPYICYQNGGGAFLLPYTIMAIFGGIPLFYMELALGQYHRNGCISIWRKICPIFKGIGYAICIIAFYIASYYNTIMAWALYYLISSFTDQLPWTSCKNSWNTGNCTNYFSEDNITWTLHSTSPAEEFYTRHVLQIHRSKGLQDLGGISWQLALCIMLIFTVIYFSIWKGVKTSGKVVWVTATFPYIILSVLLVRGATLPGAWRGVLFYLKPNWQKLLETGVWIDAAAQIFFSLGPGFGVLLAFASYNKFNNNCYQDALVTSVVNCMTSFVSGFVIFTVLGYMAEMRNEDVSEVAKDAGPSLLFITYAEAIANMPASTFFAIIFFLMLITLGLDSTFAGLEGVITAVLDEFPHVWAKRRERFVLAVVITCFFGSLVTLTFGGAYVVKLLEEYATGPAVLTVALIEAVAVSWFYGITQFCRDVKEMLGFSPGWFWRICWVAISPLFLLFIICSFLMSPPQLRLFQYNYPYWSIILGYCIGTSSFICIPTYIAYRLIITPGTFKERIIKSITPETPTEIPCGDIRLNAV

SMILES: N#Cc1c(Cl)c(Cl)c(Cl)c(C#N)c1Cl
- outcome [1]: inactive
- AC50 [2]: 8.2 µM (active)
- AC50 [3]: 0.338 µM (active)
- outcome [4]: inactive

SMILES: CC1(C)C(C=C(Cl)Cl)C1C(=O)OC(C#N)c1ccc(F)c(Oc2ccccc2)c1 (stereo unspecified)
- AC50 [5]: 2.03 µM (active)
- outcome [3]: inactive
- outcome [4]: inactive

SMILES: Oc1cc(Cl)ccc1Oc1ccc(Cl)cc1Cl
- AC50 [6]: 13.7 µM (active) [middle of 4 runs]
- AC50 [5]: 21.3 µM (active) [middle of 4 runs]
- AC50 [7]: 585 nM (active) [middle of 4 runs]
- outcome [3]: inactive

SMILES: N#CN
- AC50 [7]: 13 µM (active)
- outcome [3]: inactive
- outcome [4]: inactive

SMILES: C#CCN1C(=O)COc2cc(F)c(N3C(=O)C4=C(CCCC4)C3=O)cc21
- outcome [8]: inactive
- outcome [3]: inactive
- outcome [4]: inactive

SMILES: CCC(C)(C)C(=O)OC1=C(c2ccc(Cl)cc2Cl)C(=O)OC12CCCCC2
- outcome [5]: inactive
- outcome [8]: inactive
- outcome [3]: inactive
- outcome [4]: inactive

SMILES: ClC1C(Cl)C(Cl)C(Cl)C(Cl)C1Cl (stereo unspecified)
- AC50 [5]: 5.04 µM (active) and 18.5 µM (active) and 14.4 µM (active)
- outcome [3]: inactive

SMILES: COP(=S)(OC)Oc1ccc([N+](=O)[O-])cc1
- AC50 [1]: 11.3 µM (active)
- AC50 [5]: 25 µM (active)
- AC50 [2]: 12.6 µM (active)
- outcome [9]: inactive
- outcome [3]: inactive
- outcome [4]: inactive

SMILES: CC(C)(C)C(O)C(Oc1ccc(Cl)cc1)n1cncn1 (stereo unspecified)
- AC50 [3]: 55.6 µM (active)

SMILES: CNC(=O)CSP(=S)(OC)OC
- outcome [3]: inactive
- outcome [4]: inactive

SMILES: CCc1ccc(C(=O)NN(C(=O)c2cc(C)cc(C)c2)C(C)(C)C)cc1
- outcome [3]: inactive
- outcome [4]: inactive

SMILES: CC1(c2ccc(Oc3ccccc3)cc2)OC(=O)N(Nc2ccccc2)C1=O (stereo unspecified)
- outcome [3]: inactive
- outcome [4]: inactive

SMILES: O=C(NC(=O)c1c(F)cccc1F)Nc1ccc(OC(F)(F)C(F)OC(F)(F)F)c(Cl)c1 (stereo unspecified)
- outcome [3]: inactive
- outcome [4]: inactive

SMILES: O=C1c2ccccc2C(=O)N1SC(Cl)(Cl)Cl
- outcome [3]: inactive
- outcome [4]: inactive

SMILES: CNC(=O)/C=C(\C)OP(=O)(OC)OC
- outcome [3]: inactive
- outcome [4]: inactive

SMILES: COc1nn(CSP(=S)(OC)OC)c(=O)s1
- outcome [3]: inactive
- outcome [4]: inactive

SMILES: CNC(=O)Oc1cccc(N=CN(C)C)c1
- outcome [3]: inactive
- outcome [4]: inactive
